Source: PubChem
Most compounds without a hit are left out; they make up all but 2.5% or so of the library.
Cruzain noTriton: cruzain (T. cruzi) inhibition without detergent; P25779; purified cruzain, Z-FR-AMC fluorescence, no detergent; Potency, µM, for inactives: max response, negative = inhibition, usual class: inhibitors; 200,000 tested, 2.3% active;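 also: plate controls were enzyme without inhibitor for no effect and buffer without enzyme for full effect; nearly all actives have a fitted effect of over 40% in size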
Target sequence (P25779 123-467 limits assumed): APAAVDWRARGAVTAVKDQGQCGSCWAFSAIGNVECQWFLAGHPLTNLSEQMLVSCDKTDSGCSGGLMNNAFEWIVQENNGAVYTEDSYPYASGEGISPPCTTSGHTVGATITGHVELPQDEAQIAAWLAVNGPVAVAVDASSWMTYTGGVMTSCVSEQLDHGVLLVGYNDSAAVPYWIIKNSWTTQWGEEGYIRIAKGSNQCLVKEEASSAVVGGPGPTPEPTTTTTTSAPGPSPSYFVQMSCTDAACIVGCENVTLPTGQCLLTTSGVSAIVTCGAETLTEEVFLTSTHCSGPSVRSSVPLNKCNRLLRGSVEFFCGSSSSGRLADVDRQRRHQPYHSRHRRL
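Purified cruzain at 1.5 nM, pre-incubated 15 min with compound at room temperature in 100 mM sodium acetate pH 5.5, 5 mM DTT, 0.00005% Triton X-100. Reaction started with 2 uM Z-FR-AMC; AMC fluorescence increase over 60 s gives rate.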
Cruzain inh Det: inhibitors of Trypanosoma cruzi cruzain with detergent; purified cruzain, Z-FR-AMC fluorescence, 0.01% Triton; Potency, µM, inactives show max response, negative = inhibition, most hits filed as inhibitors; 200,000 tested, 0.43% active; AID 1478;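 also: plate controls were neutral wells for no effect and buffer without enzyme for full effect; nearly all actives have a fitted effect of over 40% in size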
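Compounds were screened in titration against cruzain (1.5 nM) with 0.01% Triton X-100 to counter colloidal aggregation. Activity was the AMC fluorescence increase over 60 s after adding 2 uM Z-FR-AMC at pH 5.5.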
The depositor's hits bear a star. Calls follow the shape of the dose curve; as a rule, active = well fitted curve in the direction sought with a large enough effect; inconclusive = small, poorly fitted or top-dose-only effect, or another doubt; inactive = no such curve, though single readings can be large; an effect the other way counts as inactive or inconclusive. Potency is read from the fitted curve at half-maximal effect.

Screening C=CCNc1ncnc2c1[nH]c1ccc(Cl)cc12 returned Cruzain noTriton 12.6µM* and Cruzain inh Det inconclusive.
`Nc1cccc(C(=O)OCC(=O)c2ccccc2)c1` gave Cruzain noTriton -3.0% and Cruzain inh Det -1.6%.
Screening Cc1ccc(CSc2oc(-c3ccco3)nc2S(=O)(=O)c2ccc(C)cc2)cc1 returned Cruzain noTriton -11.3% and Cruzain inh Det -8.6%.
For COc1cc([C@H]2c3[nH]c4ccccc4c3C[C@H]3C(=O)N4[C@@H](c5cc(OC)c(OC)c(OC)c5)c5[nH]c6ccccc6c5C[C@H]4C(=O)N23)cc(OC)c1OC the results were Cruzain noTriton 4.7% and Cruzain inh Det 1.9%.
Screening Cc1ccc(-c2onc(C)c2C)cc1S(=O)(=O)Nc1ccc(Cl)cn1 returned Cruzain noTriton -10.8% and Cruzain inh Det -3.4%.
CCNc1ncc2nc(-c3cccs3)c(=O)n(C)c2n1 was read as Cruzain noTriton 9.9% and Cruzain inh Det 3.5%.
Cc1cccc(C)c1NC(=O)c1nc(S(C)(=O)=O)ncc1N(Cc1ccc(C(C)(C)C)cc1)Cc1ccco1 was read as Cruzain noTriton -20.6% and Cruzain inh Det -2.1%.
For CCOCCOC(=O)c1[nH]c2c(c1C)C(=O)CC(c1ccc(N(C)C)cc1)C2 (stereo unspecified) the results were Cruzain noTriton 9.5% and Cruzain inh Det -2.2%.
CCOc1ccc(CCNC(=O)CCCn2nc(C)c3sc4ccccc4c3c2=O)cc1 was read as Cruzain noTriton inconclusive and Cruzain inh Det -8.5%.
`CCCCC/C=C\C/C=C\C/C=C\C=C\C(O)CCCC(=O)O` (stereo unspecified) gave Cruzain noTriton -4.8% and Cruzain inh Det 2.4%.
Screening O=S(=O)(c1ccc(Cl)cc1)c1nc(-c2cccs2)oc1N1CCCCC1 returned Cruzain noTriton 16.2% and Cruzain inh Det -2.4%.
`Cc1c(C(=O)N2CCCC2)oc2c1-c1nn(CC(=O)NC(C)c3ccccc3)cc1CC2` (stereo unspecified) gave Cruzain noTriton 24.1% and Cruzain inh Det -3.0%.
Screening CN(CC(=O)Nc1ccc(C#N)cc1)Cc1ccc(Cl)cc1 returned Cruzain noTriton 10.8% and Cruzain inh Det 0.1%.
CN(C)c1ccc(CNC(=O)C2CCN(S(=O)(=O)c3ccc4c(ccn4C)c3)CC2)cc1 was read as Cruzain noTriton -6.5% and Cruzain inh Det -2.0%.
`O=C(NCc1cccc(F)c1)c1ccc(N2C(=O)Cn3c(cc4sccc43)C2=O)cc1` gave Cruzain noTriton 25.1µM* and Cruzain inh Det -6.6%.
For Nc1cc(-c2nc3ncccc3o2)ccc1Cl the results were Cruzain noTriton -12.9% and Cruzain inh Det -6.3%.
Screening Cc1ccc(CNC(=O)Cn2nc(C)n3cccc3c2=O)cc1 returned Cruzain noTriton -0.6% and Cruzain inh Det -4.1%.
CC(C)NC(=O)N1CC[C@@]2(CCCN(C(=O)c3ccncc3)C2)C1 was read as Cruzain noTriton 5.0% and Cruzain inh Det 3.3%.
For Cc1cccc(C(=O)Nc2ccc(C(=O)/C=C/c3cccnc3)cc2)c1 the results were Cruzain noTriton inconclusive and Cruzain inh Det -13.3%.
COc1ccccc1/C=C(/CC(=O)NCc1ccc(F)cc1)c1nc2ccccc2s1 was read as Cruzain noTriton 15.8µM* and Cruzain inh Det -7.5%.
Screening COc1ccc(-c2c(C#N)c(SCC(=O)Nc3ccc(C)cc3)nc(C)c2C(=O)Nc2ccccc2)cc1 returned Cruzain noTriton -17.0% and Cruzain inh Det -2.3%.
`O=S(=O)(NCCc1csc(-c2cccnc2)n1)c1ccc(Cl)s1` gave Cruzain noTriton -6.7% and Cruzain inh Det -0.5%.
CCCCC/C=C\C\C=C/C=C/C=C/[C@@H](SCC(N)C(=O)O)[C@@H](O)CCCC(=O)O (stereo partly specified) was read as Cruzain noTriton 2.9% and Cruzain inh Det 3.4%.
CCOC(=O)c1[nH]c2ccccc2c1NC(=O)c1cc(OC)cc(OC)c1 was read as Cruzain noTriton -0.7% and Cruzain inh Det -12.1%.
COc1ccc(-n2nc3cc(C)c(NC(=S)NC(=O)c4ccccc4C)cc3n2)cc1 was read as Cruzain noTriton 12.6µM* and Cruzain inh Det -2.7%.
Screening Cc1cccc(C(C)C)c1NC(=O)COC(=O)c1cccc(S(=O)(=O)N2CCc3ccccc3C2)c1 returned Cruzain noTriton 25.1µM* and Cruzain inh Det 1.2%.
O=C1NC(=S)N/C1=C/c1ccc(-c2c(Br)cc([N+](=O)[O-])cc2Br)o1 was read as Cruzain noTriton 20µM* and Cruzain inh Det -11.6%.
Screening CCc1nn(CC(=O)N2CCC(C)CC2)c(=O)c2cc3occc3n12 returned Cruzain noTriton 5.1% and Cruzain inh Det -4.5%.
`CCN1/C(=C2\SC(=S)N(Cc3ccccc3)C2=O)Sc2ccccc21` gave Cruzain noTriton 10µM* and Cruzain inh Det -7.8%.
CCc1ccc2c(CN3CCc4ccccc43)cc(=O)oc2c1 was read as Cruzain noTriton 31.6µM* and Cruzain inh Det -3.7%.
`CC1CCN(CCCCOc2ccccc2[N+](=O)[O-])CC1` gave Cruzain noTriton -1.6% and Cruzain inh Det -2.0%.
For N#Cc1nc(-c2ccc(F)cc2)oc1NCCN1CCOCC1 the results were Cruzain noTriton -3.4% and Cruzain inh Det -3.8%.
CCCCC[C@H](O)/C=C/C1=C(C/C=C\CCCC(=O)O)C(=O)CC1 was read as Cruzain noTriton 1.0% and Cruzain inh Det -7.9%.
Screening N[C@@H](CSC1(c2ccc(Cl)cc2)c2ccccc2-c2ccccc21)C(=O)O returned Cruzain noTriton 0.8% and Cruzain inh Det -4.2%.
Screening O=C1OCCN1C(=O)[C@H]1[C@H](c2ccccc2)C(c2cccc(Cl)c2)=NN1c1ccccc1 returned Cruzain noTriton inconclusive and Cruzain inh Det -8.8%.
Screening Cc1nc(NC(=O)c2ccco2)sc1-c1csc(Nc2ccc(Cl)cc2)n1 returned Cruzain noTriton 12.6µM* and Cruzain inh Det -2.1%.
c1ccc2c(c1)nc(Nc1ccc3c(c1)OCO3)c1nnnn12 was read as Cruzain noTriton 25.1µM* and Cruzain inh Det -2.1%.
CSc1ccccc1N=Cc1nc(-c2ccccc2)oc1O was read as Cruzain noTriton -6.5% and Cruzain inh Det -7.9%.
`CCc1ccc(C2c3c(-c4ccccc4O)n[nH]c3C(=O)N2Cc2cccnc2)cc1` (stereo unspecified) gave Cruzain noTriton inconclusive and Cruzain inh Det -11.1%.
For CC1CCc2c(sc(NC(=O)c3cc(-c4ccc(F)cc4)on3)c2C(N)=O)C1 (stereo unspecified) the results were Cruzain noTriton -0.3% and Cruzain inh Det -2.4%.
For Cc1ccc(Nc2nc(-c3sc(NC(=O)c4cccc(Cl)c4)nc3C)cs2)cc1 the results were Cruzain noTriton 3.98µM* and Cruzain inh Det 6.3%.
Screening Cc1ccc(CNC(=O)C(C)n2nc(C)c3sc4ccccc4c3c2=O)cc1 (stereo unspecified) returned Cruzain noTriton 3.98µM* and Cruzain inh Det -4.6%.
`O=C(COC(=O)[C@H](Cc1ccccc1)NC(=O)c1cccs1)Nc1c(Cl)cccc1Cl` gave Cruzain noTriton 25.1µM* and Cruzain inh Det 15.8µM*.
`O=C(Nc1nnc(C2CCCCC2)s1)c1ccc(Br)s1` gave Cruzain noTriton 25.1µM* and Cruzain inh Det -1.9%.
`Cc1ccc(CNc2nc(N)c([N+](=O)[O-])c(Nc3ccc(F)cc3)n2)cc1` gave Cruzain noTriton 15.8µM* and Cruzain inh Det -0.3%.
